The results in this text go back to the supplement of paper PMC10849652.

About 8,800 targets were measured; listed, in parts, are those with a hit and a random draw of the rest. About 0.5% of all pairs of compound and target were hits. A number with no mark means an inactive call.

Chain of UniProt Q15386 (Q15386 whole entry, looked up): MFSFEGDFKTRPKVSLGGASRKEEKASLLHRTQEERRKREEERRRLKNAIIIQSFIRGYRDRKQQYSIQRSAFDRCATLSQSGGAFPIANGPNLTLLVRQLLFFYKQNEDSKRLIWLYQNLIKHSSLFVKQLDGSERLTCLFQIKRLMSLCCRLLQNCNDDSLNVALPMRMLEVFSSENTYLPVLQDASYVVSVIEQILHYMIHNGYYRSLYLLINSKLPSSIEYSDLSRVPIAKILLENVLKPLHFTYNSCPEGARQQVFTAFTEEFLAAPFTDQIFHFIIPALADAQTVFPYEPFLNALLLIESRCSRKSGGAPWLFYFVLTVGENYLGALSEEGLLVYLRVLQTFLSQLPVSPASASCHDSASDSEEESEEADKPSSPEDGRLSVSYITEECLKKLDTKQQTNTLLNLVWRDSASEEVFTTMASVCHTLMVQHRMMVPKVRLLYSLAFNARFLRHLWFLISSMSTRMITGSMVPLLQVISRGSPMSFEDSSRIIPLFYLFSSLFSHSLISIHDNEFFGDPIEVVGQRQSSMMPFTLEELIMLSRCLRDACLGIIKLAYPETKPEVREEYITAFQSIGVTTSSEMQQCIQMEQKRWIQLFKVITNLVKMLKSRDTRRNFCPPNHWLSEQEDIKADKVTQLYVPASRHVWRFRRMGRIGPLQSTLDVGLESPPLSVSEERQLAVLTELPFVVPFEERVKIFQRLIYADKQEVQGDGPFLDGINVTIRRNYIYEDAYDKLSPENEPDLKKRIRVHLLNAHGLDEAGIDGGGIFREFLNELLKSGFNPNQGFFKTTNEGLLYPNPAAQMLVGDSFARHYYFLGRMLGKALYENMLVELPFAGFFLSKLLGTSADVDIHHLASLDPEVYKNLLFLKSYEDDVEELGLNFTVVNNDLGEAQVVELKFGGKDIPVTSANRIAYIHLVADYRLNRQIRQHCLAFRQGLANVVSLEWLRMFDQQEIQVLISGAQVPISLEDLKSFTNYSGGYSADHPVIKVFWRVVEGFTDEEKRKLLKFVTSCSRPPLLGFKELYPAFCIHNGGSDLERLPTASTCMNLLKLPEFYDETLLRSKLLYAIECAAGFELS
Chain of UniProt Q12788 (Q12788 whole entry, looked up): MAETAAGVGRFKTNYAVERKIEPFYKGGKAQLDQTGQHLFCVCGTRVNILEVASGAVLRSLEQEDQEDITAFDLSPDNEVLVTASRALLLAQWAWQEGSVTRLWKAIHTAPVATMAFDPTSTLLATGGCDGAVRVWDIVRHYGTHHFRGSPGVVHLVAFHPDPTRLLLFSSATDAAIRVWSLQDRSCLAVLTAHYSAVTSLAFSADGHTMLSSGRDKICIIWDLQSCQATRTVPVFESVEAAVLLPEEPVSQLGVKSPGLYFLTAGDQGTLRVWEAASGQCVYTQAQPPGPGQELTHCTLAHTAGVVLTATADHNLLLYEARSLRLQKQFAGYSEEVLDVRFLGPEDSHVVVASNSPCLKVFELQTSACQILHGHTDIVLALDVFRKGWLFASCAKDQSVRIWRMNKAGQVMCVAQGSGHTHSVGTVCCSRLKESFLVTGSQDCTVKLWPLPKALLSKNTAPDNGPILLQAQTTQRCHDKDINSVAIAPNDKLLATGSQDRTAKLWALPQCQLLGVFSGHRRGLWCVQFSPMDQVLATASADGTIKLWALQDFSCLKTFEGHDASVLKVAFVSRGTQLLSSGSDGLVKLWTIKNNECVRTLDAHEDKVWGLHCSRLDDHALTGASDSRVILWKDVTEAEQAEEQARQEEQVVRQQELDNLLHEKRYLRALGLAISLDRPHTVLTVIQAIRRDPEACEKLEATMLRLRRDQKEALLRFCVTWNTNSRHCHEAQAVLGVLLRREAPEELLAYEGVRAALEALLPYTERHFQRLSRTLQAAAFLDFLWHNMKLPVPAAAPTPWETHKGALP
Chain of UniProt P07437 (P07437 whole entry, looked up): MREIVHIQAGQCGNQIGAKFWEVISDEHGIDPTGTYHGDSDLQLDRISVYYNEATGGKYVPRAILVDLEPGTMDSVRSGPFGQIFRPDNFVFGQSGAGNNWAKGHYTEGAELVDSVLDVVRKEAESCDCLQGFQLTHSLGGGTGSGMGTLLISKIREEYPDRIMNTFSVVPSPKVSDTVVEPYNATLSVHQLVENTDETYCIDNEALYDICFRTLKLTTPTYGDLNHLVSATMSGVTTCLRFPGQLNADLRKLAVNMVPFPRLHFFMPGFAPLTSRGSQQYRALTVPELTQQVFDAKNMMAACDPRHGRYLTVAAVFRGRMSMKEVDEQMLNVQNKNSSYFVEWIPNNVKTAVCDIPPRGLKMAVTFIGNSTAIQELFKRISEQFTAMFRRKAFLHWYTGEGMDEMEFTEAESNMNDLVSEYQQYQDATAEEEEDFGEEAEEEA
Chain of UniProt Q6NXR4 (Q6NXR4 whole entry, looked up): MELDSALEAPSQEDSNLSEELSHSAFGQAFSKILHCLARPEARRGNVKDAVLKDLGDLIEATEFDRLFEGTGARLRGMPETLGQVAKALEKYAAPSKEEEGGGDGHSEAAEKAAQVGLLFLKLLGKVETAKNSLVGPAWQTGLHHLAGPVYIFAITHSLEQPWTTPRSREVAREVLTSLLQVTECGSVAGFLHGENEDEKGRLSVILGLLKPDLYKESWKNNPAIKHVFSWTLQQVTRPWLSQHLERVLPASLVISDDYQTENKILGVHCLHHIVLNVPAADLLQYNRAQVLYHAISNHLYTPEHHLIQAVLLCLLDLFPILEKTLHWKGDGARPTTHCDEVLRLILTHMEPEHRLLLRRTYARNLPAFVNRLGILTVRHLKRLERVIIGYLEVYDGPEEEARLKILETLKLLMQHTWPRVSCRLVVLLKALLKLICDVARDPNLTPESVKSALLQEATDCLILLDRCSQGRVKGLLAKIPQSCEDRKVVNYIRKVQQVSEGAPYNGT
Chain of UniProt Q14139 (Q14139 whole entry, looked up): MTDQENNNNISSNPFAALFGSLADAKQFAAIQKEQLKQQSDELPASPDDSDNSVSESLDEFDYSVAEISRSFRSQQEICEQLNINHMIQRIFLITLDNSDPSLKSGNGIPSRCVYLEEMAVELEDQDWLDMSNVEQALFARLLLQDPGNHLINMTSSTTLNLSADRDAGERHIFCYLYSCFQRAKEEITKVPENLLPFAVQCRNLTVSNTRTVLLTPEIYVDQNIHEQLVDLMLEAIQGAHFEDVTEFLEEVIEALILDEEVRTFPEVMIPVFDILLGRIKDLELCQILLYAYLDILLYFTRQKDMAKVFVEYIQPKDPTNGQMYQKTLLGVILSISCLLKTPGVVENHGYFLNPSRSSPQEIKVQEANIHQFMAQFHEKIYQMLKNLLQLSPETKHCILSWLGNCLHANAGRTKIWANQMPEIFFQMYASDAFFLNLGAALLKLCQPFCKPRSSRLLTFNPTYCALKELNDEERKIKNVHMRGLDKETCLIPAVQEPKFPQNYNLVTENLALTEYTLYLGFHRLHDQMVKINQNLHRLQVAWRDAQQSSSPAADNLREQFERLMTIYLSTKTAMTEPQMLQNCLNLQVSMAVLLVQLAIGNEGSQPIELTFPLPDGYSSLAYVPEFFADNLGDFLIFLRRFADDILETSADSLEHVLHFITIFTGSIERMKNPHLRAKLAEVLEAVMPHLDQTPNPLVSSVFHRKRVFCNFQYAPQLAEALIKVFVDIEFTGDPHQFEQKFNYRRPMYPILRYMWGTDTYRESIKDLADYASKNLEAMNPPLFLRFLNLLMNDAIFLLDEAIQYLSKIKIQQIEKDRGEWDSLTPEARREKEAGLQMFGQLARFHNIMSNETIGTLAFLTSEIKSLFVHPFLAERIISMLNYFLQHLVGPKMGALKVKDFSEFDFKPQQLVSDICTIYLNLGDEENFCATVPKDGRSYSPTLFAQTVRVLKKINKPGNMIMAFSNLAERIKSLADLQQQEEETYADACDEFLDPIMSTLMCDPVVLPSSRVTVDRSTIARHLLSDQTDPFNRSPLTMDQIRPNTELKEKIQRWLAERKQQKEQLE
Chain of UniProt Q6PJ69 (Q6PJ69 whole entry, looked up): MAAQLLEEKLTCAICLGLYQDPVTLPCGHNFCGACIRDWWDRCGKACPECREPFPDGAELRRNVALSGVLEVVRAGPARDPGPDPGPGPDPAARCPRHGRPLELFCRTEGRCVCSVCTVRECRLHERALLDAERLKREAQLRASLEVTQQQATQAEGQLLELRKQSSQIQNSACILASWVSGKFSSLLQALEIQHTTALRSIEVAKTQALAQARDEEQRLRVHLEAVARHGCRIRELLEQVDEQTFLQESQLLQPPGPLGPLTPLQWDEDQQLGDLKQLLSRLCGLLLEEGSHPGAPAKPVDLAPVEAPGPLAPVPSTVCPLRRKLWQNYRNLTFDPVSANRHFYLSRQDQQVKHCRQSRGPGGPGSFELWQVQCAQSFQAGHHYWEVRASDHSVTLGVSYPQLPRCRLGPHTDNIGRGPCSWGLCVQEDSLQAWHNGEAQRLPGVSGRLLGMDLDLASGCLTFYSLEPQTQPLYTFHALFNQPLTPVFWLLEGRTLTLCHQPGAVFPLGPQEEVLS
Chain of UniProt Q8N511 (Q8N511 whole entry, looked up): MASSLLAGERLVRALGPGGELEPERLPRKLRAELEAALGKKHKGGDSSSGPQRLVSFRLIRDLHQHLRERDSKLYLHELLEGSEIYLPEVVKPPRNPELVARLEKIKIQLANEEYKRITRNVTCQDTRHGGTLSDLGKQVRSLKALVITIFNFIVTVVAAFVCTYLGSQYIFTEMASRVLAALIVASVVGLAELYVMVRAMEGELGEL
Chain of UniProt P28289 (P28289 whole entry, looked up): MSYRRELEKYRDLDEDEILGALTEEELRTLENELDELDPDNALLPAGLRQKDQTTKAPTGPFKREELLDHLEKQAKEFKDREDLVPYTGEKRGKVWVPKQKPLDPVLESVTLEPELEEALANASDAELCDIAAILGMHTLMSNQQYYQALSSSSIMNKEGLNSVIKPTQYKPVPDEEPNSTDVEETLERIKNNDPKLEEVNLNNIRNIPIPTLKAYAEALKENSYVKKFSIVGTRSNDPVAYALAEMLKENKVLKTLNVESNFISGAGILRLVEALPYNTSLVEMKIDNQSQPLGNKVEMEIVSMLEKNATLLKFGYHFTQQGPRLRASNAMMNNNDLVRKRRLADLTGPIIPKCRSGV

Compound in the first experiment: CN1CCC(CNc2ccc3ncc(-c4cccc(OC(F)(F)F)c4)n3n2)CC1
Kind of experiment: log2 fold change, soluble protein after heating vs DMSO (PISA); higher = thermal stabilisation; K562 lysate, 10 uM; active = over 0.2 and 3.5 SD of the protein, either way, in both replicates (recomputed). The procedure, abridged: (§1)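 K562 pellets were dounce-homogenised in PBS pH 7.4 containing 1 mM MgCl2, and the crude extract, at 1 mg/mL protein, was exposed to 10 μM compound for 30 min. Aliquots were heated for 3 min across 48°C-58°C, pooled, brought to 0.5% NP-40 at 4°C and spun at 21,000xg for 90 min, with the supernatant taken as soluble protein. TMTpro 16plex LC-MS/MS with equalised channel sums quantified that protein. Values are log-two fold changes in thermal stability relative to solvent controls, taken from duplicates.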
As to TMOD1 (UniProt P28289), the log2 fold change is -0.031.

Consider TOX4 (UniProt O94842), for which the log2 fold change was 0.147.

For the target TMEM199 (UniProt Q8N511), the log2 fold change is 0.054.

For UBE4A isoform 2 (UniProt Q14139), the log2 fold change was -0.081.

Consider TMEM87B (UniProt Q96K49), for which the log2 fold change was -0.032.

For TMPO (UniProt P42167), the log2 fold change is -0.033.

Take TTI2 (UniProt Q6NXR4): the log2 fold change was 0.035.

As to TUBB3 (UniProt Q13509), the log2 fold change was 0.012.

With TUBB (UniProt P07437), the log2 fold change is 0.004.

Turning to TLK1 isoform 2 (UniProt Q9UKI8), the log2 fold change was 0.072.

With TRA2A (UniProt Q13595), the log2 fold change was 0.07.

As to TBL2 (UniProt Q9Y4P3), the log2 fold change was 0.022.

Turning to UBR4 (UniProt Q5T4S7), the log2 fold change is -0.031.

Take TPM4 isoform 2 (UniProt P67936): the log2 fold change is -0.231.

Regarding TBL3 (UniProt Q12788), the log2 fold change was -0.012.

Turning to TTF2 (UniProt Q9UNY4), the log2 fold change was -0.026.

For TJP1 isoform 2 (UniProt Q07157), the log2 fold change was 0.057.

With TRIM65 (UniProt Q6PJ69), the log2 fold change is 0.008.

As to UBE3C (UniProt Q15386), the log2 fold change is 0.002.

Turning to UBAP2 (UniProt Q5T6F2), the log2 fold change was 0.106.

As for TUBA1B (UniProt P68363), the log2 fold change is -0.011.

For TSPAN13 (UniProt O95857), the log2 fold change is 0.059.

Compound in another experiment: CN1CCN(CCOc2cc(OC3CCOCC3)c3c(Nc4c(Cl)ccc5c4OCO5)ncnc3c2)CC1 [saracatinib]
The experiment is described as above. Summed up: as §1
In the case of TPP2 (UniProt Q5VZU9), the log2 fold change is -0.022.

With TUBGCP3 (UniProt Q96CW5), the log2 fold change is 0.002.

In the case of TEX30 (UniProt Q5JUR7), the log2 fold change was -0.011.

As to TPM1 isoform 4 (UniProt P09493), the log2 fold change is 0.031.

In the case of TRAPPC9 isoform 2 (UniProt Q96Q05), the log2 fold change was 0.005.

On to TUT4 (UniProt Q5TAX3), for which the log2 fold change was -0.01.

On to TRIM33 (UniProt H0Y612), for which the log2 fold change is -0.078.

TECR (UniProt Q9NZ01): the log2 fold change was 0.045.

For the target TP53RK (UniProt Q96S44), the log2 fold change was -0.049.

Take THEMIS2 (UniProt Q5TEJ8): the log2 fold change was 0.01.

As for TTC38 (UniProt Q5R3I4), the log2 fold change is -0.026.

As to TPM4 (UniProt P67936), the log2 fold change was 0.002.

Regarding TMOD1 (UniProt P28289), the log2 fold change is -0.001.

Turning to TOX4 (UniProt O94842), the log2 fold change was 0.041.

TMEM199 (UniProt Q8N511): the log2 fold change is 0.048.

On to UBE4A isoform 2 (UniProt Q14139), for which the log2 fold change was 0.011.

For TMEM87B (UniProt Q96K49), the log2 fold change was -0.166.

Turning to TMPO (UniProt P42167), the log2 fold change is 0.014.

For TTI2 (UniProt Q6NXR4), the log2 fold change is 0.037.

Turning to TUBB3 (UniProt Q13509), the log2 fold change is 0.015.

Turning to TUBB (UniProt P07437), the log2 fold change was 0.029.

In the case of TLK1 isoform 2 (UniProt Q9UKI8), the log2 fold change was 0.014.

For TRA2A (UniProt Q13595), the log2 fold change is 0.074.

Take TBL2 (UniProt Q9Y4P3): the log2 fold change was 0.027.

With UBR4 (UniProt Q5T4S7), the log2 fold change is 0.01.

Turning to TPM4 isoform 2 (UniProt P67936), the log2 fold change is -0.001.

For the target TBL3 (UniProt Q12788), the log2 fold change was 0.026.

In the case of TTF2 (UniProt Q9UNY4), the log2 fold change is 0.025.

For TJP1 isoform 2 (UniProt Q07157), the log2 fold change is 0.014.

As to TRIM65 (UniProt Q6PJ69), the log2 fold change was -0.022.

Regarding UBE3C (UniProt Q15386), the log2 fold change is 0.04.

As for UBAP2 (UniProt Q5T6F2), the log2 fold change is 0.028.

Consider TUBA1B (UniProt P68363), for which the log2 fold change is 0.003.

Regarding TSPAN13 (UniProt O95857), the log2 fold change was 0.134.

Compound in a further experiment: CN1CCN(c2nc(C3=C(c4c[nH]c5ccccc45)C(=O)NC3=O)c3ccccc3n2)CC1 [sotrastaurin]
The experiment is described as above. Summed up: as §1
With TPP2 (UniProt Q5VZU9), the log2 fold change is 0.044.

As for TUBGCP3 (UniProt Q96CW5), the log2 fold change is 0.01.

In the case of TEX30 (UniProt Q5JUR7), the log2 fold change is -0.023.

As for TPM1 isoform 4 (UniProt P09493), the log2 fold change is -0.012.

As for TRAPPC9 isoform 2 (UniProt Q96Q05), the log2 fold change is -0.035.

Turning to TUT4 (UniProt Q5TAX3), the log2 fold change was 0.035.

On to TRIM33 (UniProt H0Y612), for which the log2 fold change was 0.006.

In the case of TECR (UniProt Q9NZ01), the log2 fold change is -0.034.

For the target TP53RK (UniProt Q96S44), the log2 fold change is -0.023.

As for THEMIS2 (UniProt Q5TEJ8), the log2 fold change was -0.016.

For the target TTC38 (UniProt Q5R3I4), the log2 fold change was -0.027.

On to TPM4 (UniProt P67936), for which the log2 fold change was 0.013.

As for TMOD1 (UniProt P28289), the log2 fold change was -0.017.

For TOX4 (UniProt O94842), the log2 fold change is 0.005.

TMEM199 (UniProt Q8N511): the log2 fold change was 0.035.

As for UBE4A isoform 2 (UniProt Q14139), the log2 fold change is 0.025.

TMEM87B (UniProt Q96K49): the log2 fold change was 0.026.

Consider TMPO (UniProt P42167), for which the log2 fold change was -0.014.

In the case of TTI2 (UniProt Q6NXR4), the log2 fold change is 0.031.

On to TUBB3 (UniProt Q13509), for which the log2 fold change was 0.027.

As for TUBB (UniProt P07437), the log2 fold change was 0.017.

Turning to TLK1 isoform 2 (UniProt Q9UKI8), the log2 fold change is 0.393 (active).

Take TRA2A (UniProt Q13595): the log2 fold change was 0.

As to TBL2 (UniProt Q9Y4P3), the log2 fold change is 0.001.

With UBR4 (UniProt Q5T4S7), the log2 fold change was 0.007.

For the target TPM4 isoform 2 (UniProt P67936), the log2 fold change was -0.03.

Regarding TBL3 (UniProt Q12788), the log2 fold change is 0.009.

For the target TTF2 (UniProt Q9UNY4), the log2 fold change is 0.024.

Consider TJP1 isoform 2 (UniProt Q07157), for which the log2 fold change was 0.014.

On to TRIM65 (UniProt Q6PJ69), for which the log2 fold change was 0.022.

Take UBE3C (UniProt Q15386): the log2 fold change was 0.03.

Consider UBAP2 (UniProt Q5T6F2), for which the log2 fold change was 0.02.

On to TUBA1B (UniProt P68363), for which the log2 fold change was 0.017.

In the case of TSPAN13 (UniProt O95857), the log2 fold change was -0.154.
